A selection: hits, their analogues and other compounds. The true share with any hit is near 2.7%.
Env fusion inh – blocks HIV Env-driven cell-cell fusion. HeLa-JRFL Env/CEM21 cell fusion, luciferase. inhibition, % at 12.3 µM. AID 651610. 1.1% of 360,000 active;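 active = mean replicate inhibition score of at least 50 and every replicate individually at or above 50; inconclusive = only one of the two criteria met; inactive = mean below 50 and not all replicates reaching 50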
CFTR F508del cor – correctors of CFTR F508del function in bronchial epithelial cells. 0.36% of 350,000 active. CFBE cells, YFP halide quenching; stimulated with forskolin plus potentiator P3; % fluorescence drop versus neutral controls. activity (quench increase), % at 7.58 µM. AID 720511;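 active = mean added fluorescence quench of at least 8% versus neutral control, with both replicates also reaching 8%; inconclusive = only one of the mean or replicate conditions met; inactive = mean below 8% and not both replicates reaching 8%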;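 also: cells transiently co-express mutant CFTR-F508del with the halide-sensitive YFP; corrector assay measuring rescue of mutant channel to the surface after 24 h compound exposure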
INS-1E GSIS act – primary screen for activators of insulin secretion dependent on glucose, INS-1E cells, GLuc reporter luminescence | INS-1E GLuc reporter insulin secretion, 2-3 h | 0.61% of 370,000 active | activation, % at 16.6 µM;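 active = lowest replicate activation of at least 40%, so every replicate reaches that level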
MITF TRPM1 HTS – MITF TRPM1 promoter activation in melanoma cells; SK-MEL-5 TRPM1-promoter luciferase, 24 h; % of positive control, neutral wells = 0; activation, % at 12.5 µM; AID 588334; 0.75% of 300,000 active;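 active = mean activation of at least 80% with every replicate also reaching 80%; inconclusive = mean reaches 80% but some replicate falls short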
Wnt act – activates Wnt/beta-catenin signaling in a reporter cell assay. activator, plate reader. activation, % at 9.35 µM. 1.2% of 300,000 active. AID 743398; in the data active = activation above about 30%, passing the limit was not always enough; inconclusive = no clear call, values can overlap the other calls
Large screens that a line does not name were inactive; ! = not confirmed by another sample.

C[C@@H]1CCCCO[C@H](CN(C)C(=O)Nc2cccc3ccccc23)[C@@H](C)CN([C@@H](C)CO)C(=O)c2cc(NS(=O)(=O)c3ccccc3)ccc2O1	none (no result: Env fusion inh, MITF TRPM1 HTS, Wnt act)
C=CS(=O)(=O)c1c2cc(OC)ccc2nc2ccc(OC)cc12	Wnt act 458 (no result: MITF TRPM1 HTS)
COc1ccc(-c2nn(-c3ccccc3)cc2/C=N/N2C(=O)CSC2=S)cc1	Env fusion inh 67 (no result: CFTR F508del cor, Wnt act)
Cc1cc(/C=C2/NC(=S)NC2=O)c(C)n1-c1cccnc1	none (no result: CFTR F508del cor, Wnt act)
CCOC(=O)C(C)Oc1cccc2c(=O)n(CC(=O)NCc3ccc(F)cc3)ccc12 (stereo not given)	INS-1E GSIS act 42
Oc1ccc(-c2cn3c(n2)SCC3)cc1	none (no result: Env fusion inh, CFTR F508del cor, INS-1E GSIS act, Wnt act)
CCCCOc1ncnc2c1[nH]c1ccc(C)cc12	Wnt act 43 (no result: MITF TRPM1 HTS)
C#C[C@]1(O)CC[C@H]2[C@@H]3CCc4cc(O)ccc4[C@H]3CC[C@@]21C	none
COc1ccc(NC(=O)/C=C/c2ccccc2)cn1	MITF TRPM1 HTS 122 (no result: CFTR F508del cor, Wnt act)
COc1cccc(-c2cc(C(=O)N3CCCCCC3)no2)c1	Wnt act 41 (no result: MITF TRPM1 HTS)
C[C@H]1CN([C@@H](C)CO)S(=O)(=O)c2ccc(C3=CCCC3)cc2O[C@H]1CN(C)Cc1ccncc1	none (no result: MITF TRPM1 HTS, Wnt act)
COc1cc(OC)cc(C(=O)NC(=S)Nc2ccc3oc(=O)ccc3c2)c1	CFTR F508del cor 9.6
Cc1nnc(SCC(=O)c2ccc(Cl)cc2)n(N)c1=O	Wnt act 43.0
COc1cccc(/C=N/Nc2nccnc2Cl)c1O	none
O=C(C1CCC(CNc2nc(=S)[nH]c3ccccc23)CC1)N1CCN(c2ccccn2)CC1 (stereo not given)	Env fusion inh 65 (no result: CFTR F508del cor, Wnt act)
COc1cc(OC)cc(C(=O)O/N=C(\N)c2cccc(C)c2)c1	none
C[C@@H]1CN([C@H](C)CO)C(=O)Cc2cc(NC(=O)Nc3cccc4ccccc34)ccc2O[C@H]1CN(C)Cc1ccncc1	none (no result: MITF TRPM1 HTS, Wnt act)
O=C(Nc1ccc([N+](=O)[O-])cc1Cl)c1cccc([N+](=O)[O-])c1	none (no result: MITF TRPM1 HTS)
N/N=C(/Cc1nc2ccccc2[nH]1)c1ccc([N+](=O)[O-])cc1	Wnt act 38
CN(CC(=O)NC(=O)Nc1ccccc1F)Cc1ccccc1F	Env fusion inh 66 (no result: INS-1E GSIS act)
COc1ccc(C(=O)Nc2nc(CC(=O)NCCc3ccccc3)cs2)cc1	none
COc1ccc(S(=O)(=O)Nc2ccc3c(c2)C(=O)N([C@@H](C)CO)C[C@@H](C)[C@@H](CN(C)CC2CCCCC2)OCCCC[C@@H](C)O3)cc1	none (no result: MITF TRPM1 HTS, Wnt act)
CC[C@@H]1C/C=C\C[C@H](C(C)C)NC(=O)CCC(=O)N1	none (no result: Env fusion inh, CFTR F508del cor, MITF TRPM1 HTS, Wnt act)
Cc1ccc(O)c(-c2cc(-c3ccc(F)cc3)no2)c1	Wnt act 43.7
CCOC(=O)C1=C2c3ccc4ccccc4c3CC(C)(C)N2C(=O)C1=O	none
Cc1nc2c(sc3nc4c(cc32)COC(C)(C)C4)c(=O)n1CC(=O)NCc1ccco1	CFTR F508del cor 12.6 (no result: Env fusion inh)
NC(=O)C1CCN(c2cc(Cl)nc(N)n2)CC1	none
C[C@@H]1CN([C@H](C)CO)C(=O)c2cccc(NC(=O)Nc3cccc4ccccc34)c2O[C@@H]1CN(C)S(=O)(=O)c1cccs1	none (no result: Env fusion inh, MITF TRPM1 HTS, Wnt act)
CC(=O)c1cccc(N(CC(=O)NC2CCCCC2)C(=O)Cn2nnc(-c3ccccc3)n2)c1	INS-1E GSIS act 60.8 (no result: MITF TRPM1 HTS)
CCOC(=O)CN1C(=O)[C@]2(OCCC=C[C@H]2C)c2ccccc21	INS-1E GSIS act 350.8 (no result: MITF TRPM1 HTS)
CN(C)c1nc(OCCOC(=O)COc2ccc(Cl)cc2Cl)nc(N(C)C)n1	none (no result: CFTR F508del cor, INS-1E GSIS act)
O=C(C[C@H]1CC[C@H]2[C@@H](COC[C@@H](O)CN2Cc2cc(F)ccc2F)O1)N1CCc2ccccc2C1	none (no result: MITF TRPM1 HTS, Wnt act)
CC1CN(S(=O)(=O)c2ccc(C(=O)NC3CCCCC3)cc2)CC(C)O1 (stereo not given)	none
CCC/C=C(\CCC)C(NS(=O)(=O)c1cccc2cccnc12)c1ccc(C(=O)OC)cc1 (stereo not given)	Env fusion inh 90.0 (no result: MITF TRPM1 HTS)
Cc1ccc(S(=O)(=O)N[C@@H]2CC[C@@H](CC(=O)N3CCC(Cc4ccccc4)CC3)O[C@H]2CO)cc1	none (no result: MITF TRPM1 HTS, Wnt act)
Cc1cc(C)c(C(=O)CSc2nnc(N)s2)cc1C	none
CCOC(=O)c1cc2sccc2n1CC(=O)O	none (no result: Env fusion inh)
O=C1CCCC2=C1C(c1ccc(Cl)cc1)n1c(s/c(=C\c3ccc4ccncc4c3)c1=O)=N2 (stereo not given)	Wnt act 36.0 (no result: CFTR F508del cor)
O=C(c1cc(-c2ccccc2)on1)N1CCCCCC1	MITF TRPM1 HTS 141, Wnt act 37
Oc1cccc(Oc2ncc(C(F)(F)F)cc2Cl)c1	Wnt act 64.5
COc1ccc(/C=N/n2c(-c3n[nH]c4c3CCC4)n[nH]c2=S)cc1OC	INS-1E GSIS act 45 (no result: CFTR F508del cor, Wnt act)
Fc1ccc2nc(Nc3nc4cc5c(cc4s3)OCCO5)sc2c1	MITF TRPM1 HTS 85 (no result: CFTR F508del cor, Wnt act)
Nc1c2c(nc3ccccc13)CCCC2	CFTR F508del cor 16! (no result: INS-1E GSIS act)
COc1ccccc1Nc1nc(-c2sc(NC(=O)C(C)(C)C)nc2C)cs1	CFTR F508del cor 13.6
CC(C)NC(=O)N(C)C[C@@H]1Oc2ncccc2C(=O)N(C)C[C@@H]1C	none (no result: Env fusion inh, CFTR F508del cor, MITF TRPM1 HTS, Wnt act)
CC(C)(C)c1ccc(C(=O)NC(=S)N2CCOCC2)cc1	MITF TRPM1 HTS 104, Wnt act 34 (no result: Env fusion inh)
CCOc1cccc(C(=O)Nc2cccc(C(C)=O)c2)c1	none (no result: CFTR F508del cor)
C/C(=N\Nc1ccccn1)c1ccc(C(C)C)cc1	MITF TRPM1 HTS 125.1
C[C@H](O)C#Cc1cnc2c(c1)C(=O)N([C@H](C)CO)C[C@H](C)[C@@H](CN(C)CC1CCOCC1)O2	none (no result: MITF TRPM1 HTS, Wnt act)
C[C@H](CO)N1C[C@H](C)[C@@H](CN(C)C(=O)Cc2ccccn2)Oc2cc(C#C[C@@H](C)O)ccc2S1(=O)=O	INS-1E GSIS act 41 (no result: MITF TRPM1 HTS, Wnt act)
Nc1cc(=O)[nH]c(SCCSc2ccccc2)n1	Env fusion inh 58.4 (no result: MITF TRPM1 HTS)
O=C(c1ccc(Cl)cc1)c1cnc(-c2ccc(Cl)cc2)s1	none (no result: CFTR F508del cor, INS-1E GSIS act, Wnt act)
O=C(O)C[C@H]1C[C@H]2c3cc(NC(=O)Nc4ccccc4F)ccc3O[C@H]2[C@@H](CO)O1	none (no result: MITF TRPM1 HTS, Wnt act)
CCC(=O)N1CCC2(CC1)CN(C(=O)c1ccccn1)[C@H](CO)c1c2c2ccc(OC)cc2n1C	none (no result: Env fusion inh, MITF TRPM1 HTS, Wnt act)
N/C(=N\OC(=O)c1cccc2ccccc12)c1cccnc1	Wnt act 45

Screens: PubChem BioAssay, Broad Institute
